Values joined by “and” are separate entries in the source; they are usually repeats but may differ in a detail not shown here. Identical values can stand only once. In all, about 360,000 compounds went through this assay and about 3,100 (0.86%) were called active. The sample holds actives, similar compounds and a random draw of the others, so the mix is not that of the screen. Values without a mark were called inactive.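 The calls were made as follows: active = at least 50% inhibition at 5 µM, scaled per plate between neutral and stimulator controls; inactive = the rest.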

Experimental findings from PubChem BioAssay AID588850 (Sanford-Burnham Center for Chemical Genomics, 2011) are described below.

The experiment can be described thus: NF-kB reporter blockers in CF airway cells – cell-based, GFP fluorescence, uHTS, primary screen (AID 588850).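 Also: PAF is a Pseudomonas aeruginosa culture filtrate used as stimulus; plate controls were PAF-stimulated DMSO wells for no effect and unstimulated DMSO wells for full effect.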 Particulars: KKLEB NF-kB-GFP reporter, PAF-induced, GFP fluorescence overnight; at 5 µM; stronger effect = higher value.
The term inhibition denotes the relative decrease from the control value, in per cent. As for `O=C(NCc1nnc(SCC(=O)N2CCC(Cc3ccccc3)CC2)o1)c1ccco1`, the inhibition is 13.2%.

For the molecule `Nc1ncnc2c1ncn2[C@@H]1O[C@H](C(=O)N2CCSC2)[C@@H](O)[C@H]1O`, the inhibition was 4.9%.

Take `O=C(CSc1ccccc1)Nc1ccc(C(=O)Nc2cccc(O)c2)cc1`: the inhibition is -12.7%.

As to `O=C1/C(=C\c2ccccc2Cl)SC(=S)N1CCC(=O)N1CCCc2ccccc21`, the inhibition is 8.4%.

Turning to `Cc1ccc(Cc2cnc(N)s2)o1`, the inhibition was 4.4%.

As to `COc1cc(NC(=O)c2ccccc2NS(=O)(=O)c2ccc(Cl)s2)cc(OC)c1`, the inhibition is 49.7%.

On to `CNCC(O)c1ccc(O)c(O)c1` (stereo not drawn), for which the inhibition was 12.4%.

Consider `Nc1c(-c2ccc(F)cc2)cnn1C1CCS(=O)(=O)C1` (stereo not drawn), for which the inhibition was -5.8%.

As to `CCN(C(=O)c1ccc(Br)cc1)c1ccccc1`, the inhibition is 21.8%.

Turning to `O=C(Cc1ncc(C(F)(F)F)cc1Cl)Nc1cccc(Br)c1`, the inhibition was 7.6%.

Consider `COc1cccc(N2CCN(CC(=O)Nc3ccnn3C3CCCC3)CC2)c1`, for which the inhibition is -19%.

`NC(=O)COc1ccccc1C(=O)NC12CC3CC(CC(C3)C1)C2`: the inhibition is 3.5%.

As for `O=C(Nc1ccncc1)c1c(F)cccc1F`, the inhibition is 81.6% (active).

As for `CC(=O)Nc1ccc(NC(=O)C(C)OC(=O)c2ccccc2C(=O)c2ccc(Cl)c([N+](=O)[O-])c2)cc1` (stereo not drawn), the inhibition is 81.1% (active).

Turning to `O=C(Nc1cccc2ccccc12)c1onc2c1CCCC2`, the inhibition was -10.2%.

Regarding `NNc1cccc(C=Cc2ccccc2)cc1=O`, the inhibition is 3.8%.

Consider `COc1cccc(N(C(=O)c2snc(C(N)=O)c2N)C(C(=O)NCC2CCCO2)c2c[nH]c3ccccc23)c1` (stereo not drawn), for which the inhibition was -0.6%.

Take `COc1cc(NC(=O)c2cncc(-c3ccc(C#N)cc3)c2)cc(C(=O)Nc2cccc(C(F)(F)F)c2)c1`: the inhibition was -39% and -21.4%.

Turning to `O=C1c2ccccc2NC(c2ccccc2O)N1NS(=O)(=O)c1ccccc1` (stereo not drawn), the inhibition was -6.3%.

On to `Cc1ccc(C(=O)OCC(=O)NCc2cc(C)c(O)c(C)c2)cc1S(=O)(=O)N1CCCCC1`, for which the inhibition was -0.3%.

`O=Nc1c(O)cc(O)c2ccccc12`: the inhibition was -12.5%.

For the molecule `Cc1cccc(NC(=O)Cn2cc(C(=O)c3ccco3)c3ccccc32)c1`, the inhibition was -7.8%.

For `Cc1oc2c(F)c(F)c(F)c(F)c2c1S(=O)(=O)Nc1cccc(C(F)(F)F)c1`, the inhibition is 50.4% (active).

As to `CCOC(=O)c1c(-c2ccccc2)oc2cc(Br)c(O)c(C=O)c12`, the inhibition was 68.5% (active).

With `CCSc1nsc(NC(=O)Nc2cccc(C(C)=O)c2)n1`, the inhibition is 86.3% (active).

Turning to `O=C(CCN1C(=O)[C@@H]2Cc3ccccc3CN2C1=O)NCCc1ccccc1`, the inhibition was 16%.

On to `CCN(Cc1ccccc1)C(=O)CSc1nc(C)cc2c1C(=O)OC2`, for which the inhibition is 5%.

Turning to `CCOc1ccc(C(=O)NC(=S)Nc2ccc(NC(=O)C(C)C)cc2)cc1[N+](=O)[O-]`, the inhibition was 0.2%.

Turning to `CCCCCC(=O)N1C[C@H](O)[C@@H](n2cc(COC(=O)c3ccccc3)nn2)C[C@@H]1c1ccc(C)cc1`, the inhibition was -3.3%.

Take `COc1ccc(NC(=O)c2sc(N3CCOCC3)nc2-c2ccccc2)c(OC)c1`: the inhibition is 9.3%.

With `COc1ccccc1C(=O)Nc1cccc(C(=O)N2CCOCC2)c1`, the inhibition was -3.8%.

As to `Cc1ccc(CS(=O)(=O)c2ncc(Cl)c(C(=O)Nc3nnc(C)s3)n2)cc1`, the inhibition is 92.5% (active).

On to `COc1ccc(OC)c(C2N(c3ccccn3)C(=O)C3CCCN32)c1` (stereo not drawn), for which the inhibition was -3.8%.

In the case of `Brc1ccc2ncnc(NCc3cccnc3)c2c1`, the inhibition is 57% (active).

Take `Cc1ccc(C(=O)N/C(=C\c2cccs2)C(=O)NCCc2ccccn2)cc1C`: the inhibition is 5.1%.

Turning to `COc1ccc(N(C(=O)c2snc(C(N)=O)c2N)C(C(=O)NC2CCCC2)c2ccco2)cc1OC` (stereo not drawn), the inhibition was 6.4%.

`OCCNc1nc(Nc2ccc(Cl)c(Cl)c2)nc2ccccc12`: the inhibition was 87.5% (active).

In the case of `CCCN1C(=O)C(Cc2nc3ccccc3c(=O)n2-c2ccccc2)c2cc(C)ccc21` (stereo not drawn), the inhibition is -39%.

`COc1cccc(CCNC(=O)COc2cccc3c2OC(C)(C)C3)c1`: the inhibition was 17.3%.

For the molecule `C=CC(=O)Nc1ccc(Nc2ccnc(Nc3ccc(N4CCN(C)CC4)cc3)n2)cc1`, the inhibition was 55.6% (active).

Regarding `Cc1noc(C)c1C(=O)N1CCC1(C)C(=O)NS(=O)(=O)c1ccc(C#N)cc1` (stereo not drawn), the inhibition was 1.8%.

As for `Cc1cc(NC(=O)CN2C(=O)NC(C)(CCc3ccccc3)C2=O)no1` (stereo not drawn), the inhibition is -2.5%.

Consider `CCOC(=O)CN1CC23C=CC(O2)C(C(=O)Nc2ccc(F)cc2)C3C1=O` (stereo not drawn), for which the inhibition was -8.9%.

For the molecule `CCN(CC)C(=O)N1CCN(C(=O)c2ccc(C)cn2)CC1`, the inhibition is 7.5%.

Take `O=C(COc1ccc([N+](=O)[O-])cc1)Nc1cccc(C(=O)Nc2ccccc2C(=O)O)c1`: the inhibition was -36%.

Turning to `O=C(CSCc1ccccc1)Nc1ccccc1`, the inhibition was -2.5%.

As for `O=C(NC1=CC(=O)c2ccccc2C1=O)c1ccccc1`, the inhibition is 84.9% (active).

With `COc1ccc(-c2[nH]ncc2CN(C)Cc2cccnc2)c(F)c1`, the inhibition was 14.6%.

Consider `C=CCn1c(SCC(=O)c2ccc(Br)cc2)nnc1C(C)NC(=O)Cc1ccc(OC)cc1` (stereo not drawn), for which the inhibition is -6.2%.

Consider `COc1ccc(/C=C/C(=O)c2c(O)cc(OC)cc2OC)cc1`, for which the inhibition is -12.9%.

`Cc1nnc(NC(=O)Cn2c(=O)sc3ccccc32)s1`: the inhibition was -6.1%.

With `CC(=O)OCC(COC(C)=O)OC(C)=O`, the inhibition is -7.3%.

Take `Cc1cccc(C)c1NC(=O)C(Cl)C(=O)c1ccccc1` (stereo not drawn): the inhibition is -23.4%.

Take `CC(C)CC1C(=O)N(Cc2cn(CC3CCCCC3)nn2)CCS(=O)(=O)N1Cc1ccc(-c2ccc(Cl)cc2)cc1` (stereo not drawn): the inhibition is 55.8% (active).

Take `Cc1nnc(SCCCCSc2nnc(C)c(=O)[nH]2)[nH]c1=O`: the inhibition was 6.2%.

Turning to `N#CC1(C#N)C(C(=O)C23CC4CC(CC(C4)C2)C3)C12CCOCC2` (stereo not drawn), the inhibition was 12.2%.

Turning to `C=CCOc1ccccc1CNn1c(C)n[nH]c1=S`, the inhibition was 5.7%.

For the molecule `COc1ccc(S(=O)(=O)/N=C2\C=C(NS(=O)(=O)c3ccccc3)C(=O)c3ccccc32)cc1`, the inhibition is 45%.
